Reference: PubChem BioAssay (NCATS)
Inconclusive results are not listed. A number with no mark means an inactive call. Calls of active or inactive are those of the source. The call rests on the fitted dose curve; in most records, active means well fitted inhibition curve with a large enough effect; inconclusive means small, poorly fitted or top-dose-only effect; inactive means flat fitted curve, though single readings scatter.

Target: Voltage-gated inwardly rectifying potassium channel KCNH2 (Homo sapiens) (UniProt Q12809)
Experiment: qHTS Assay for Small Molecule Inhibitors of the Human hERG Channel Activity (AID 588834);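 further: lower thallium flux fluorescence means stronger hERG block; nearly all actives have a fitted effect of over 50% in size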; on activity change, negative = inhibition: top concentration of the series differs between compounds
Conditions: U2OS BacMam hERG, FluxOR thallium flux fluorescence; series mostly up to 92.2 µM; activity change, negative = inhibition: at the top concentration
Source text: NIH Chemical Genomics Center [NCGC]
National Institutes of Environmental Health Sciences [NIEHS]
National Toxicology Program [NTP]
We have developed a 1536-well cell-based assay for quantitative high throughput screening (qHTS) to determine in vitro hERG channel blockage as a measure of cardio toxicity with small molecules. This particular assay uses the U2OS cell line which is derived from human osteosarcoma.
NCGC Assay Protocol Summary:
HERG assay (FluxORTM thallium flux assay) was initially developed by Invitrogen/Molecular Probes, and then miniaturized into 1536-well plate in a homogeneous format by NCGC. This assay measures the activity of potassium channel using thallium dye (FluxOR) flux as surrogate measurement for potassium into the cells with a FDSS-7000 kinetic plate reader (Hamamatsu Corp., Hamamatsu City, Japan). The hERG ion channel is transduced into mammalian cells (U2OS) using a baculovirus (Bacmam) construct harboring the hERG K+ ion channel. So far we screened LOPAC1280 library (Sigma), the NTP collection of 1408 compounds, and the NCGC Pharmaceutical Collection (NPC), in which many well defined HERG blockers are present. The rank order potencies of many of these compounds are similar to that of other HERG assays (membrane potential, Rb+ flux, patch clamp, etc). This quick and homogeneous assay is also found to be sensitive, specific, and robust.
Using the FluxORTM thallium flux assay, the activity of potassium channel using thallium dye (FluxOR) flux as surrogate measurement for potassium into the cells was measured in the U2OS cell line transduced with hERG K+ ion channel using a baculovirus (Bacmam) using Opti-MEM medium (Invitrogen) containing 2% fetal calf serum (FCS, HyCone) following loading buffer addition, compound treatment for around 10 minutes and finally adding stimulation buffer. The assay was performed in black clear Kalypsys 1536-well plates. In the screen, Astemizole was used as positive controls. Library compounds were measured for their ability to cause hERG channel blockage in the cell line, as reflected by a decrease in fluorescence intensity, in a concentration-dependent manner. […] AC50 values were determined from concentration-response data modeled with the standard Hill equation.
qHTS protocol for hERG-U2OS cellular assay
[Step] [Parameter] [Value] [Description]
1. Day 1: Replace medium in 70-80% confluent T225 flask with 2.5 mL of hERG-BacMam virus plus 12.5 mL of phosphate buffered saline (PBS) (corresponding roughly to a multiplicity of infection ratio of 100 virus particles/cell)
2. Incubation: 4 hrs @ room Temperature in Dark
3. Reagent; Remove virus; wash once with 25 ml DPBS
4. Reagent; 35 ml culture medium
5. Incubation; 37 °C overnight
6. Day2: Reagent; 3 uL; 2000 U2OS cells/well
7. Time; 4 hr; 37 °C incubation
8. Loading buffer; 1 uL; 0.7X;
9. Incubation: 1hr @ RT in Dark.
12. Time; 10min; 37 °C incubation
13. Read fluorescence Intensity on FDSS for 10 Sec with 1 sec interval
14. Reagent; 1 uL; stimulation buffer
15. Read fluorescence Intensity on FDSS for 2 min with 1 sec interval
16. Detection; Fluorescence Intensity; FDSS
On the % scale 0 is the no-effect control and ±100 the full control effect; potency means the concentration at half of the fitted maximal effect.

Sequence of Voltage-gated inwardly rectifying potassium channel KCNH2 (Homo sapiens) (Q12809 whole entry, looked up): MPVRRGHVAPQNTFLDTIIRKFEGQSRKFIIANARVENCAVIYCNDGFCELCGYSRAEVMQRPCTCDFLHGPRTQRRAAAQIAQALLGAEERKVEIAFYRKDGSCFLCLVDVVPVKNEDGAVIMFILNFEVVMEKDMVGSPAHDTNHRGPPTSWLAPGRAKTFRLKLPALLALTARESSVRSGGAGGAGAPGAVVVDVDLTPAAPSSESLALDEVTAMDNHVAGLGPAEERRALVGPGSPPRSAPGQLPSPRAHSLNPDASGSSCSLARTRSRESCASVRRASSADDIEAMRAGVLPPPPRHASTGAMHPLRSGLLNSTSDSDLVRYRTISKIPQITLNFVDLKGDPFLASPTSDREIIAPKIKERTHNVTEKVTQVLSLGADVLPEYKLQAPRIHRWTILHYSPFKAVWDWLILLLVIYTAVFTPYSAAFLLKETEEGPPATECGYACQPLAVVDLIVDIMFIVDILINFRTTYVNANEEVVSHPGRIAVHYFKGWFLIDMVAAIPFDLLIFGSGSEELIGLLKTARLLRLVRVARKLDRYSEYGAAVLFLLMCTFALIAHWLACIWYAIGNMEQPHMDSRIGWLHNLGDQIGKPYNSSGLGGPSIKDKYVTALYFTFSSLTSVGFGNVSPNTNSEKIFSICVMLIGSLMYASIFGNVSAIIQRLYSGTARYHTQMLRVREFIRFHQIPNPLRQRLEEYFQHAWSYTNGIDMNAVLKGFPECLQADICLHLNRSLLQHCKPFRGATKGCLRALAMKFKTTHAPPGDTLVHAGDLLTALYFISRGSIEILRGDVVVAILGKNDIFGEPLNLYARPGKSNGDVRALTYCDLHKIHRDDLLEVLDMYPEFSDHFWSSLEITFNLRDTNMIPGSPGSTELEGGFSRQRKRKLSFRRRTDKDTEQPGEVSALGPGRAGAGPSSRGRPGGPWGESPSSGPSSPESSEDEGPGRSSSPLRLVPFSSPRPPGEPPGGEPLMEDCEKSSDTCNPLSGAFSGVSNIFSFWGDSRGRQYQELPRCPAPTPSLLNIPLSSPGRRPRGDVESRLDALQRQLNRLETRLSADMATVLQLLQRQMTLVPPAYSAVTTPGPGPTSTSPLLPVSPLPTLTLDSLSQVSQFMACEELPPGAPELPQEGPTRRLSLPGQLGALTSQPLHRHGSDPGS

Row | Structure (SMILES) | activity change, negative = inhibition [%] | Potency
1 | c1ccoc1 | 5.62 | –
2 | O=C(O)CBr | -4.77 | –
3 | CN(C)C(=O)Cl | -0.549 | –
4 | BrCCc1ccccc1 | 4.42 | –
5 | CCCCC(=O)Cl | -0.0158 | –
6 | C=CC#N | 11.8 | –
7 | CN(C)c1ccc(N(C)C)cc1 | 9.87 | –
8 | CC12CC1(C)C(=O)N(c1cc(Cl)cc(Cl)c1)C2=O (stereo not given) | 5.55 | –
9 | O=[N+]([O-])c1ccc(O)c([N+](=O)[O-])c1 | 4.79 | –
10 | Cc1cnc[nH]1 | -1.3 | –
11 | O=[N+]([O-])c1ccccc1O | 6.46 | –
12 | CN(C)c1ccc(N)cc1 | – | 35.5 µM (active)
13 | Cc1cc(N=Nc2ccccc2C)ccc1N | -3.83 | –
14 | Oc1ccc(Cl)c(Cl)c1 | -2.33 | –
15 | c1ccc(C2CO2)cc1 (stereo not given) | -7.15 | –
16 | ClCCOCOCCCl | -4.79 | –
17 | O=C(O)c1cc(Cl)ccc1Cl | 11.9 | –
18 | CCOP(=O)(OCC)OCC | 0.0156 | –
19 | Cc1cc(-c2cc(C)c(N)c(C)c2)cc(C)c1N | 1.94 | –
20 | C=CC(=O)OC | 14.7 | –

Row | Structure (SMILES) | activity change, negative = inhibition [%] | Potency
21 | ClCCBr | 9.9 | –
22 | O=[N+]([O-])c1cccc2c([N+](=O)[O-])cccc12 | -1.37 | –
23 | C=CCO | 0.255 | –
24 | Cc1ccc(N)cc1N | -5.97 | –
25 | CC1CC(=O)O1 (stereo not given) | 2.93 | –
26 | C=CCBr | 0.897 | –
27 | Clc1cc(Cl)c(Cl)c(Cl)c1 | -15.6 | –
28 | Cc1cc(Cl)ccc1O | 12.8 | –
29 | Nc1cc(Cl)ccc1Cl | -1.01 | –
30 | CCOC(=O)CBr | -0.156 | –
31 | Nc1cccc(Cl)c1 | 6.4 | –
32 | Cc1ccc2c(C)cccc2c1 | -23.1 | –
33 | CCBr | 15.2 | –
34 | COc1cc(-c2ccc(N)c(OC)c2)ccc1N | 0.274 | –
35 | [N-]=[N+]=[N-] | -16.7 | –
36 | Clc1ccc(C(Cl)(Cl)Cl)cc1Cl | – | 11.2 µM (active)
37 | ClCC(Cl)Cl | 11.3 | –
38 | CN=C=O | -2.41 | –
39 | CN(C)C(=O)Nc1ccc(Cl)cc1 | 3.73 | –
40 | CCSC(=O)N1CCCCCC1 | 18 | –
